Tb PYK inh – T. brucei pyruvate kinase inhibition; Q57TT1; TbPYK enzyme, Kinase-Glo Plus ATP luminescence, 45 min; Potency, µM (doses to about 76.8 µM), usual class: inhibitors; 0.12% of 410,000 active; further: nearly all actives have a fitted effect of over 50% in size
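Activity of T. brucei pyruvate kinase was followed by Kinase-Glo Plus luminescence after the enzyme reacted 45 min at room temperature with 130 uM ADP (final) and substrate. Test compounds were added before ADP at multiple concentrations.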
Giardia FBPA inh – inhibitors of Giardia lamblia fructose-1,6-bisphosphate aldolase. A8B2U2. purified Giardia FBPA. Potency, µM (doses to about 59.6 µM), usual class: inhibitors. 0.71% of 290,000 active. AID 2451; further: nearly all actives have a fitted effect of over 55% in size
Target sequence (A8B2U2 whole entry, looked up): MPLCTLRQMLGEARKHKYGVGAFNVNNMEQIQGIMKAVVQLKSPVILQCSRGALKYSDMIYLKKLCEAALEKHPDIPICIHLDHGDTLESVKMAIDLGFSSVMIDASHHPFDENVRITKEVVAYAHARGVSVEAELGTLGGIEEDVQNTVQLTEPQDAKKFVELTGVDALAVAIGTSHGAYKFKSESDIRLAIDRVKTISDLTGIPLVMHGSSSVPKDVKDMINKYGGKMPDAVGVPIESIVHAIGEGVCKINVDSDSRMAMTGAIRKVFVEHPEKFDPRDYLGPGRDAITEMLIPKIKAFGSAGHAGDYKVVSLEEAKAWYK
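40 nM FBPA preincubated 10 min at RT with compound (up to 57.5 uM final), then substrate plus GAPDH/TPI/NAD/arsenate coupling and diaphorase/resazurin added. Fluorescence read after 20 min at RT, 525/598 nm.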
CHX counter – affects cycloheximide protein synthesis inhibition readout, counter-screen | cell reporter, cycloheximide protein synthesis inhibition counterscreen | max response, % | 12% of 300,000 active; in the data active means max response mostly above about 13%, no sharp cut-off; inactive means mostly below about 14%; further: read at 38.3 µM for the half of the compounds with a filed dose
RE007 growth inh – less growth of the S. pombe RE007 Vpr strain. S. pombe RE007 Vpr strain, BacTiter-Glo ATP luminescence, 24 h. Potency, µM (highest dose often 92.2 µM), actives largely listed as inhibitors. 0.21% of 360,000 active. AID 651644; active means well fitted falling curve with a large enough effect; inconclusive means small, poorly fitted or top-dose-only effect; inactive means no such curve, though single readings can be large or run the other way; further: nearly all actives have a fitted effect of over 50% in size
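Fission yeast strain RE007, carrying one chromosomally integrated HIV-1 vpr copy, was seeded at OD 0.01 in PMG+AL medium with 23 nL pinned compound. After 24 h at 30 °C and 99% humidity, viability was read by BacTiter-Glo luminescence.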
Shiga inhibitor – inhibitors of Shiga toxin in Vero cells. Vero cells, Shiga toxin protein synthesis inhibition reporter. inhibition, % at 38.7 µM. 9.2% of 290,000 active. AID 2315; in the data active means inhibition mostly above about 28%, no sharp cut-off; inactive means mostly below about 43%
LmPK inh – inhibitors of Leishmania mexicana pyruvate kinase; AID 1721; Potency, µM (series often up to 57.5 µM), actives largely listed as inhibitors; purified LmPK, Kinase-Glo ATP luminescence, 1 h; Q27686; 0.37% of 290,000 active
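Purified LmPK (0.1 nM) converted ADP (0.1 mM) to ATP with PEP (0.5 mM) in imidazole buffer pH 7.2 with KCl and MgCl2, 1 h at room temperature. ATP was read by Kinase-Glo luminescence; data normalized to uninhibited and no-enzyme controls.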
Hits are given with their value; n = inactive; u = inconclusive; x = no result shown. The entries come from a sample that favours hits as a whole. Unless noted, the call rests on the fitted dose curve; in most records, active means well fitted curve in the direction sought with a large enough effect; inconclusive means small, poorly fitted or top-dose-only effect, or another doubt; inactive means no such curve, though single readings can be large; an effect the other way counts as inactive or inconclusive.

SMILES | Tb PYK inh | Giardia FBPA inh | CHX counter | RE007 growth inh | Shiga inhibitor | LmPK inh
NC(=O)CSc1nc2ccc(NC(=O)COc3ccccc3)cc2s1 | n | x | x | x | x | x
CCCSc1nnc(-c2ccccc2N)c(=O)[nH]1 | n | n | n | n | 93.2 | n
C=CCN(C)CCCCCCOc1ccc(C(=O)c2ccc(Br)cc2)c(F)c1 | x | n | n | x | n | x
Cc1ccc2cc3cc(C(=O)N4CCN(C(=O)c5ccco5)CC4)sc3nc2c1 | n | n | 19 | n | n | n
Cc1ccc(CNc2nc3nc(C)c(Cl)c(C)n3n2)cc1 | n | x | x | x | x | x
Cc1cc(C)c2nc(Cl)c(CN(Cc3ccco3)C(=O)Nc3ccccc3C)cc2c1 | n | n | n | n | n | n
Nc1nnc(SCCCC(=O)c2ccccc2)s1 | n | n | 23 | n | n | n
Cc1cc(F)ccc1NC(=O)C1CCC(CNS(=O)(=O)c2ccc3c(c2)CCCC(=O)N3)CC1 (configuration not stated) | n | x | x | x | x | x
CC(=NNc1ccc([N+](=O)[O-])cn1)c1ccccc1 | n | x | x | u | x | x
COc1cccc(-c2noc(-c3ccc4c(c3)OCO4)n2)c1 | n | n | n | n | n | n
Cc1cc(C(=O)COC(=O)c2n[nH]c3ccccc23)c(C)n1CC1CCCO1 (configuration not stated) | n | n | 37.7 | u | n | n
CCn1c2ccccc2c2c3ncc4cccn4c3ccc21 | n | n | 16 | n | n | n
COc1ccccc1N1CCN(/N=C/c2ccc(C(=O)O)cc2)CC1 | n | n | 48.2 | n | 154.1 | n
O=C(/C=C/Nc1cccc(O)c1)c1ccccc1 | n | n | n | n | n | 14.1µM
O=C(c1ccc(F)cc1)N1CCN(CCc2ccncc2)CC1 | n | x | x | x | x | x
CN(C)CCCN(C(=O)c1cccs1)c1nc2cc3c(cc2s1)OCO3 | n | n | 17.0 | n | n | n
CCN(CC)CCN1C(=O)C(=O)/C(=C(/O)c2cccc(OC)c2)C1c1ccccn1 (configuration not stated) | n | n | 15 | n | n | n
O=C(Nc1cccnc1)c1cc2c(ccc3ccccc32)o1 | n | n | 57.2 | n | 40.4 | n
CCOC(=O)c1ccc(Nc2ncnc3ccccc23)cc1 | n | n | 46 | n | n | n
Cc1cccc(-c2noc(-c3ccc(N4CCN(C)CC4)c([N+](=O)[O-])c3)n2)c1 | n | x | x | x | x | x
C/C(=N\NC(=O)c1cc(C)oc1C)c1ccc2c(c1)OCO2 | n | n | 48 | n | 122 | n
CCc1cccc(NC(=O)Cn2c(=O)n(-c3ccccc3C)c(=O)c3c2c2cc(C)ccc2n3C)c1 | n | x | x | x | x | x
Oc1[nH]c2ccccc2c1N=Nc1ccccn1 | n | x | x | n | x | x
COCCOC(=O)CSc1ncccc1-c1nc2cc(C)c(C)cc2[nH]1 | n | n | 33 | u | n | 14µM
O=C(NC1CCCCCC1)c1ccc(OCC2CCCO2)cc1 (configuration not stated) | n | n | 24 | n | 59 | u
SMILES | Tb PYK inh | Giardia FBPA inh | CHX counter | RE007 growth inh | Shiga inhibitor | LmPK inh
Oc1ccc(/C=N/Nc2ccc(C(F)(F)F)cn2)c(O)c1 | x | n | 52 | x | 56 | n
Cc1nn(-c2ccccc2)c(Cl)c1/C=N/NC(=O)c1ccccc1NS(=O)(=O)c1cccs1 | n | n | n | n | n | n
C/C(=N\OCc1ccccc1C#N)c1cc2ccccc2o1 | n | n | 36 | n | 71 | n
CCCCNC(C)(C)[P+](=O)O | n | x | x | x | x | x
CCOC(=O)c1[nH]c(C)c(C(=O)OCC)c1C | n | n | 65 | n | 138 | n
C=CCNC(=O)/C(C#N)=C\c1cc(Cl)c(O)c(OCC)c1 | n | u | n | n | n | n
COc1ccc(C2N(C(=O)c3ccccc3)CCN2C(=O)c2ccccc2)cc1 | n | n | n | n | n | n
Cn1c(SCC(=O)NCc2ccco2)nc2ccccc2c1=O | n | n | n | n | 73.5 | n
CCOC(=O)c1c(NC(=O)c2cc(CC)on2)sc(C)c1C | n | x | x | x | x | x
O=C(CNC(=O)c1cccs1)c1ccc([N+](=O)[O-])cc1 | n | n | 23 | n | 92 | n
O=S(=O)(c1ccc(Br)cc1)N1CCn2cccc2C1c1ccc(Br)cc1 (configuration not stated) | n | x | x | x | x | x

Assay outcomes deposited in PubChem BioAssay by National Center for Advancing Translational Sciences (NCATS).
